Records with an inconclusive call do not appear. Active and inactive are the calls of the source. The call rests on the fitted dose curve; in most records, active means well fitted curve in the direction sought with a large enough effect in the repeat runs; inconclusive means weak or mixed curves; inactive means no such curve, though single readings can be large; an effect the other way counts as inactive or inconclusive.
Experiments:
[1] = Human pregnane X receptor (PXR) small molecule agonists, qHTS cell viability counter screen (AID 1346977); further: nearly all actives have a fitted effect of over 50% in size; further: potency means the concentration at half of the fitted maximal effect
How it was run: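 Same-well viability read: CellTiter-Fluor added after 23 hr compound exposure, fluorescence measured 1 hr later. Cells were PXR-Luc HepG2 seeded at 2,000/well in 5% charcoal-stripped FBS medium, rested 5 hr before dosing at 37 C.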

[2] = Caspase-3/7 induction in HepG2 cells by small molecules, qHTS assay (AID 1346978); further: nearly all actives have a fitted effect of over 15% in size
How it was run: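 Caspase-3/7 induction was measured by Caspase-Glo 3/7 luminescence (30 min, room temperature) after a 17 hr compound exposure of wild-type HepG2 cells seeded at 2,000 per well and pre-incubated 5 hr.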

[3] = Caspase-3/7 induction in CHO-K1 cells by small molecules, qHTS cell viability counter screen (AID 1346979); further: nearly all actives have a fitted effect of over 35% in size; further: potency means the concentration at half of the fitted maximal effect
How it was run: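 Cytotoxicity counter screen: CellTiter-Fluor added to compound-treated wild-type CHO-K1 cells at 16 h (37C, 5% CO2), fluorescence measured 1 h later; same wells as caspase-3/7 measurement.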

[4] = Caspase-3/7 induction in CHO-K1 cells by small molecules, qHTS assay (AID 1346980); further: nearly all actives have a fitted effect of over 15% in size
How it was run: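 Luminescent Caspase-Glo 3/7 read (30min, room temperature) quantified apoptosis induction. Cells were wild-type CHO-K1, treated with compound for 17hr at 37 C and 5% CO2.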

[5] = Caspase-3/7 induction in HepG2 cells by small molecules, qHTS cell viability counter screen (AID 1346981); further: nearly all actives have a fitted effect of over 30% in size; further: potency means the concentration at half of the fitted maximal effect; on activity change, negative = cytotoxicity: series mostly up to about 92 µM
How it was run: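 HepG2, WT, 2,000 cells/well; 5 hr pre-incubation 37 C/5% CO2; compound pin-transferred from DMSO; 16 hr exposure; CellTiter-Fluor, 1 hr; fluorescence read.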

[6] = target: Cytochrome P450 2D6 (Homo sapiens) (UniProt P10635); assay: Cytochrome P450 Family 2 Subfamily D Member 6 (CYP2D6) small molecule antagonists: luciferase reporter qHTS assay (AID 1671196); further: nearly all actives have a fitted effect of over 50% in size; further: potency means the concentration at half of the fitted maximal effect; on activity change, negative = inhibition: series mostly up to about 120 µM
Sequence of Cytochrome P450 2D6 (Homo sapiens) (P10635 whole entry, looked up): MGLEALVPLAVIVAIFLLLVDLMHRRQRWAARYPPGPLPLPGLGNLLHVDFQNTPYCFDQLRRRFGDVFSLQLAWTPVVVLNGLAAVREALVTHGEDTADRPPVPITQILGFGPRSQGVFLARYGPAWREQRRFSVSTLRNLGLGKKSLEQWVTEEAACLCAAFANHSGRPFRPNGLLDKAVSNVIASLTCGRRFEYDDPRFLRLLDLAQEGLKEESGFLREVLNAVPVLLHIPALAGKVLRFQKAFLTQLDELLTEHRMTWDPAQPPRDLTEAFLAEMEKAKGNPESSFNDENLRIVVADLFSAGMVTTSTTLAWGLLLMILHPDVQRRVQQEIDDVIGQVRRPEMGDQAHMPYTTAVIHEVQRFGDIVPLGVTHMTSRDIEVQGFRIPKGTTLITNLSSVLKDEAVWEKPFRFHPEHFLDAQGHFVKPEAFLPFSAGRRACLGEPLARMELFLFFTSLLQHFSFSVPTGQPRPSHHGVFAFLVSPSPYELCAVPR
How it was run: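 Read-out is luminescence from luciferin formed by CYP2D6 turnover of a proluciferin substrate, recorded as relative luminescence units. Reactions ran 1 h at room temperature after NADPH regeneration solution was added.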

[7] = target: Cytochrome P450 2C19 (Homo sapiens) (UniProt P33261); assay: Cytochrome P450 Family 2 Subfamily C Member 19 (CYP2C19) small molecule antagonists: luciferase reporter qHTS assay (AID 1671197); further: nearly all actives have a fitted effect of over 65% in size; further: potency means the concentration at half of the fitted maximal effect; on activity change, negative = inhibition: series mostly up to about 120 µM
Sequence of Cytochrome P450 2C19 (Homo sapiens) (P33261 whole entry, looked up): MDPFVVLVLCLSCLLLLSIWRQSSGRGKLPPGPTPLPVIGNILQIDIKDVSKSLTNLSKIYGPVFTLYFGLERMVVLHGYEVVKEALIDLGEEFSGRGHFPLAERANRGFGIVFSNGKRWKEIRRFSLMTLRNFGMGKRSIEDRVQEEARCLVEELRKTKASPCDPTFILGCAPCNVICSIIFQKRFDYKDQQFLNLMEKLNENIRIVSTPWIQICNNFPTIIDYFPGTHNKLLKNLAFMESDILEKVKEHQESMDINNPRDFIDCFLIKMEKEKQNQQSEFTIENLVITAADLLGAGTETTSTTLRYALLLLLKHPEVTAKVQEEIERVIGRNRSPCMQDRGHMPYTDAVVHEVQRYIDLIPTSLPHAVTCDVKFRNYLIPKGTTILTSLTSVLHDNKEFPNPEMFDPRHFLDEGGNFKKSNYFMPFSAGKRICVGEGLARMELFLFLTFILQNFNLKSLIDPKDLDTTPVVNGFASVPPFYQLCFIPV
How it was run: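 P450-Glo CYP2C19 system: enzyme-substrate mix with compound 10 min at room temperature, then NADPH regeneration solution, 1 h at 37C. Proluciferin-to-luciferin conversion detected by luminescence after 20 min with detection reagent; ketoconazole as positive control.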

[8] = target: Cytochrome P450 1A2 (Homo sapiens) (UniProt P05177); assay: Cytochrome P450 Family 1 Subfamily A Member 2 (CYP1A2) small molecule antagonists: luciferase reporter qHTS assay (AID 1671199); further: nearly all actives have a fitted effect of over 50% in size; further: potency means the concentration at half of the fitted maximal effect; on activity change, negative = inhibition: series mostly up to about 120 µM
Sequence of Cytochrome P450 1A2 (Homo sapiens) (P05177 whole entry, looked up): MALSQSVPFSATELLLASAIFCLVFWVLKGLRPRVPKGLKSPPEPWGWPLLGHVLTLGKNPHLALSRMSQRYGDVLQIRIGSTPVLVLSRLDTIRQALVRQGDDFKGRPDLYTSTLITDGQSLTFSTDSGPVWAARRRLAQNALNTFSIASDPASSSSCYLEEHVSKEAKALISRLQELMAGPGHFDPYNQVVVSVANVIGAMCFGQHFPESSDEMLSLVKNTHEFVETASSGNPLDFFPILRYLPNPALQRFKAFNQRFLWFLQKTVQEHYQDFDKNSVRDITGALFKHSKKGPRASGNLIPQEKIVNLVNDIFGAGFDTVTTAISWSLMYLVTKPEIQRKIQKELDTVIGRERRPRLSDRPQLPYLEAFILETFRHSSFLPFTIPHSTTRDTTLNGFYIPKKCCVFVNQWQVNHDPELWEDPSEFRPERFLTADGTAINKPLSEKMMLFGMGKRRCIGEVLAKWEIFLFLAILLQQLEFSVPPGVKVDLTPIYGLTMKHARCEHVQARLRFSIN
How it was run: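 P450-Glo CYP1A2, 1536-well qHTS: enzyme/proluciferin substrate + cpd (DMSO), 10 min RT; NADPH regen, 1 h RT; detection reagent, 20 min; luminescence, RLU.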

[9] = target: Voltage-gated inwardly rectifying potassium channel KCNH2 (Homo sapiens) (UniProt Q12809); assay: Human Ether-a-go-go-Related Gene (hERG) channel small molecule antagonists: fluorescence cell-based qHTS assay (AID 1671200); further: nearly all actives have a fitted effect of over 50% in size; further: potency means the concentration at half of the fitted maximal effect; on activity change, negative = inhibition: series mostly up to about 77 µM
Sequence of Voltage-gated inwardly rectifying potassium channel KCNH2 (Homo sapiens) (Q12809 whole entry, looked up): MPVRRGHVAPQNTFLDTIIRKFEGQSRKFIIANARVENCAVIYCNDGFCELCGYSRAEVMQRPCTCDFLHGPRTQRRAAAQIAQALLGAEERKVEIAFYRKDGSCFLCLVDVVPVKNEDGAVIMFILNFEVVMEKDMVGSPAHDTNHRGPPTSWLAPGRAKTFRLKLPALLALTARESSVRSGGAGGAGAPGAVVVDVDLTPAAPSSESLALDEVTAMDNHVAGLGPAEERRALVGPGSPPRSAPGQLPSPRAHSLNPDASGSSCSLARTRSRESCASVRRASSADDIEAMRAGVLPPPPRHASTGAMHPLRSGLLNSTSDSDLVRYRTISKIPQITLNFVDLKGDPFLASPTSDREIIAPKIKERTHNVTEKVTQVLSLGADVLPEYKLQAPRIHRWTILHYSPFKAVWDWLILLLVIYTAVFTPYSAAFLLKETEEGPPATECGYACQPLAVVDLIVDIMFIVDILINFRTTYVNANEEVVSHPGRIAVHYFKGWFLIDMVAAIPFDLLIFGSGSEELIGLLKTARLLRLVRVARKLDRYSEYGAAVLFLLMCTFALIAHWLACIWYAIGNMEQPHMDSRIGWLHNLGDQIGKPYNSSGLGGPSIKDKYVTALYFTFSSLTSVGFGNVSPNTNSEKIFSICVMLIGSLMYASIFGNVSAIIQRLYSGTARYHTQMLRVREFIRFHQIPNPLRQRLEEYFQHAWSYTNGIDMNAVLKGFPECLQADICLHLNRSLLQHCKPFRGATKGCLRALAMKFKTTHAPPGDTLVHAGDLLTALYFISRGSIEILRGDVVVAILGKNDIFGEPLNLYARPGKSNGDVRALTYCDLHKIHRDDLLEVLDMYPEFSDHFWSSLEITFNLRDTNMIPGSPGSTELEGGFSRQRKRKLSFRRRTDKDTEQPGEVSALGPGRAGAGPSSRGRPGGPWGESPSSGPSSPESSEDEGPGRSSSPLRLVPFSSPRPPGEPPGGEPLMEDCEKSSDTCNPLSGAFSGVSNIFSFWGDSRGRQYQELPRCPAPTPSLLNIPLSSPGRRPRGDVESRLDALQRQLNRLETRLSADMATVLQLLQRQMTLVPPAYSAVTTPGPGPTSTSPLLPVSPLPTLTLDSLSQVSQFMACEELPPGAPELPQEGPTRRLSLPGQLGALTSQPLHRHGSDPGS
How it was run: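 Thallium flux as potassium surrogate: FluxOR II dye loaded 1 h at room temperature into hERG-expressing U2OS cells, then stimulus buffer added after 10 min. Kinetic 480 nm excitation/540 nm emission read, 2 min.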

[10] = target: Cytochrome P450 3A4 (Homo sapiens) (UniProt P08684); assay: Cytochrome P450 Family 3 Subfamily A Member 4 (CYP3A4) small molecule antagonists: luciferase reporter qHTS assay (AID 1671201); further: nearly all actives have a fitted effect of over 50% in size; further: potency means the concentration at half of the fitted maximal effect; on activity change, negative = inhibition: series mostly up to about 120 µM
Sequence of Cytochrome P450 3A4 (Homo sapiens) (P08684 whole entry, looked up): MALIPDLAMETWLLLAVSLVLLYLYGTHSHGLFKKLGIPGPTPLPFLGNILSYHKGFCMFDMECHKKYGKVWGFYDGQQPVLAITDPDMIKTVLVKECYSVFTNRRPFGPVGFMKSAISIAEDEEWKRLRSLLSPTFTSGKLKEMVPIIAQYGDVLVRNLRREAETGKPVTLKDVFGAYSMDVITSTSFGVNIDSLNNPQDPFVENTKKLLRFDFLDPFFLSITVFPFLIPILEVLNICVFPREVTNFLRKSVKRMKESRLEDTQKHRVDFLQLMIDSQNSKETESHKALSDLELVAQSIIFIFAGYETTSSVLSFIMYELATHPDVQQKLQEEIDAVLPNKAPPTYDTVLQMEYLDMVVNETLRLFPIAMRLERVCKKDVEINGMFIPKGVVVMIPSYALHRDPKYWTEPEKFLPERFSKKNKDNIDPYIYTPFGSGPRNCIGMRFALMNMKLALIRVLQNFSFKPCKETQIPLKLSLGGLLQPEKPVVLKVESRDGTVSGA
How it was run: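 Recombinant human CYP3A4 converts a proluciferin substrate to luciferin over 1 h at room temperature after NADPH regeneration solution is added (compound preincubated 10 min); detection reagent stops reaction, luminescence read 20 min later as relative units.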

[11] = target: Cytochrome P450 2C9 (Homo sapiens) (UniProt P11712); assay: Cytochrome P450 Family 2 Subfamily C Member 9 (CYP2C9) small molecule antagonists: luciferase reporter qHTS assay (AID 1671198); further: nearly all actives have a fitted effect of over 50% in size; further: potency means the concentration at half of the fitted maximal effect; on activity change, negative = inhibition: series mostly up to about 120 µM
Sequence of Cytochrome P450 2C9 (Homo sapiens) (P11712 whole entry, looked up): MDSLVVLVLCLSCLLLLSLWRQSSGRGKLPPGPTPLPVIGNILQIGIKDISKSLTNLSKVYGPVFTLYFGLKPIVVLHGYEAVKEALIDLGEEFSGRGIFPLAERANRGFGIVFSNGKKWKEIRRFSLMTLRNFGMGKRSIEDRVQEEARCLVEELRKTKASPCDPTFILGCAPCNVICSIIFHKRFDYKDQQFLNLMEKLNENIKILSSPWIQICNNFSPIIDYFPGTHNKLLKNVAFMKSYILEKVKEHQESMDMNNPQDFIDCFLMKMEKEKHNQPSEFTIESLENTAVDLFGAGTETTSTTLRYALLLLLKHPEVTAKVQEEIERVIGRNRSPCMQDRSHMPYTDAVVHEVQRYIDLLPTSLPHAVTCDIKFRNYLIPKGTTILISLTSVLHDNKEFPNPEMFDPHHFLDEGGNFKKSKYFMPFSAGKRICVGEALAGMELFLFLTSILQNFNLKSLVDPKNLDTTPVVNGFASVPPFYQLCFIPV
How it was run: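 Enzyme-substrate mix preincubated with compound 10 min at room temperature; reaction started with NADPH regeneration solution, 1 h 37C. Luminescent luciferin product read after 20 min detection reagent.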

[12] = target: Nuclear receptor subfamily 1 group I member 2 (Homo sapiens) (UniProt O75469); assay: Human pregnane X receptor (PXR) small molecule agonists, qHTS assay (AID 1346982); further: nearly all actives have a fitted effect of over 35% in size; further: potency means the concentration at half of the fitted maximal effect
Sequence of Nuclear receptor subfamily 1 group I member 2 (Homo sapiens) (O75469 whole entry, looked up): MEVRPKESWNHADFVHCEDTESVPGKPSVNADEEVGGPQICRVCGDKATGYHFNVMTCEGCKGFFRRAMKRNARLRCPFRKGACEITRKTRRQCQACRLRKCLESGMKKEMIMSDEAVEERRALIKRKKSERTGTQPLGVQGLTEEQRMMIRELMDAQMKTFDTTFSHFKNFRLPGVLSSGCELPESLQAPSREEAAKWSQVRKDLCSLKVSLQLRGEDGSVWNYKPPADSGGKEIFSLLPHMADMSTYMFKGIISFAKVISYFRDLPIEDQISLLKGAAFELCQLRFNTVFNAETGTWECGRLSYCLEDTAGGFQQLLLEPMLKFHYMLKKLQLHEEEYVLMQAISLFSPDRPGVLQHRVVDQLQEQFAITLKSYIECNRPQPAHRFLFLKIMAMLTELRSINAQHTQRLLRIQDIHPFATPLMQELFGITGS
How it was run: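 Luciferase signal from ONE-Glo (30 min, room temperature) measured activation of hPXR-driven CYP3A4 reporter expression in PXR-Luc HepG2 cells treated with compounds for 24 hr at 37 C.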
On the % scale 0 is the no-effect control and ±100 the full control effect.

CC1=CC[C@@H]2C[C@H]1C2(C)C
active: Potency [10] 3.98 µM
inactive: activity change, negative = cytotoxicity [1] 1.01% [at 19 µM] | caspase activation [2] -0.809% [at 19 µM] | activity change, negative = cytotoxicity [3] -0.814% [at 19 µM] | caspase-3/7 activation [4] 0.0875% [at 19 µM] | activity change, negative = cytotoxicity [5] -0.185% [at 19 µM] | activity change, negative = inhibition [6] -8.83% [at 23.6 µM] | activity change, negative = inhibition [7] -6.89% [at 23.6 µM] | activity change, negative = inhibition [8] -16.3% [at 23.6 µM] | activity change, negative = inhibition [9] -0.97% [at 15.8 µM]

CC(C)COC(=O)COc1cc(Cl)c(Cl)cc1Cl
inactive: Potency [1] | Potency [2] | Potency [3] | outcome [4] | Potency [5]
active: Potency [7] 8.91 µM | Potency [11] 35.5 µM

O=C1OC[C@H](Cc2cccc(O)c2)[C@H]1Cc1cccc(O)c1
active: Potency [7] 4.8 µM | Potency [11] 13.5 µM | Potency [10] 9.58 µM
inactive: Potency [1] | Potency [2] | Potency [3] | outcome [4] | Potency [5] | Potency [12] | Potency [9]

[Cl][Nd]([Cl])[Cl]
inactive: Potency [1] | Potency [2] | Potency [3] | outcome [4] | Potency [12] | Potency [6] | Potency [7] | Potency [8] | Potency [9] | Potency [10]

CCCCCC
inactive: Potency [1] | Potency [2] | Potency [3] | outcome [4] | Potency [5] | Potency [9]

CN=C(N)NC(=O)Nc1c(C)cccc1C
inactive: Potency [1] | Potency [2] | Potency [3] | outcome [4] | Potency [12] | Potency [6] | Potency [11] | Potency [9]

CCNc1nc(N)nc(Cl)n1
active: Potency [8] 31.7 µM
inactive: Potency [1] | Potency [2] | Potency [3] | outcome [4] | Potency [5] | Potency [12] | Potency [11] | Potency [9] | Potency [10]

CC1C(C)(C)C2=C(C(=O)CCC2)C1(C)C (stereo not drawn)
inactive: Potency [1] | Potency [2] | Potency [3] | outcome [4] | Potency [12] | Potency [6] | Potency [7] | Potency [11] | Potency [9]

CCCCCCCCCCCCCOC(=O)CCSCCC(=O)OCCCCCCCCCCCCC
active: Potency [7] 10.6 µM
inactive: activity change, negative = cytotoxicity [1] -0.253% [at 19 µM] | caspase activation [2] 0.0624% [at 19 µM] | activity change, negative = cytotoxicity [3] 0.0364% [at 19 µM] | caspase-3/7 activation [4] 0.789% [at 19 µM] | activation [12] 3.58% [at 19 µM] | activity change, negative = inhibition [6] -6.54% [at 23.6 µM] | activity change, negative = inhibition [9] -9.44% [at 15.8 µM]

CC(C)N=C=NC(C)C
inactive: Potency [1] | Potency [2] | Potency [3] | outcome [4] | Potency [12] | Potency [6] | Potency [7] | Potency [11] | Potency [8] | Potency [9] | Potency [10]

CO[C@@H]1[C@@H](OC)[C@H](C)[C@@](O)(CC(=O)O)O[C@H]1[C@H](C)[C@H]1O[C@@]2(CC[C@@](C)([C@H]3CC[C@@](C)([C@@H]4O[C@@H]([C@H]5O[C@](C)(O)[C@H](C)C[C@@H]5C)C[C@@H]4OC4C[C@H](OC)[C@@H](OC)[C@H](C)O4)O3)O2)C[C@H](O)[C@H]1C (stereo partly drawn)
active: Potency [1] 3.35 µM | Potency [3] 1.33 µM | Potency [5] 3.76 µM
inactive: Potency [2] | outcome [4] | Potency [6] | Potency [7] | Potency [11] | Potency [9]

CC(=O)NCCO
inactive: Potency [1] | Potency [2] | Potency [3] | outcome [4] | Potency [12] | Potency [6] | Potency [7] | Potency [9]

CCC(=O)OCc1ccc(OC)cc1
active: Potency [7] 64.9 µM
inactive: Potency [1] | Potency [2] | Potency [3] | outcome [4] | Potency [12] | Potency [6] | Potency [9] | Potency [10]

CC(C)(C)C1(CCc2ccc(Cl)cc2)CO1 (stereo not drawn)
inactive: Potency [1] | Potency [2] | Potency [3] | outcome [4] | Potency [5] | Potency [10]
active: Potency [7] 1.26 µM | Potency [11] 17.8 µM | Potency [8] 20 µM | Potency [9] 24.5 µM

c1ccc(CNc2ncnc3c2ncn3C2CCCCO2)cc1 (stereo not drawn)
inactive: Potency [1] | Potency [2] | Potency [3] | outcome [4] | Potency [5] | Potency [6] | Potency [9] | Potency [10]
active: Potency [12] 21.7 µM | Potency [8] 28.3 µM

O=C(Oc1ccccc1)c1ccc2ccccc2c1O
inactive: Potency [1] | Potency [2] | Potency [3] | outcome [4] | Potency [5]
active: Potency [12] 61.1 µM | Potency [7] 79.6 µM | Potency [11] 12.6 µM | Potency [8] 5.64 µM

BrC(Br)C(Br)Br
inactive: Potency [1] | Potency [2] | Potency [3] | outcome [4] | Potency [5] | Potency [12] | Potency [6] | Potency [11] | Potency [9] | Potency [10]

O=C1[C@@H]2[C@H]3CC[C@H](C3)[C@@H]2C(=O)N1CCCCN1CCN(c2ncccn2)CC1
inactive: Potency [1] | Potency [2] | Potency [3] | outcome [4] | Potency [12] | Potency [7] | Potency [11] | Potency [8] | Potency [9]
active: Potency [6] 12.3 µM

CCC1CCC(CCC(=O)O)C1 (stereo not drawn)
inactive: Potency [1] | Potency [2] | Potency [3] | outcome [4] | Potency [5] | Potency [6] | Potency [9] | Potency [10]
active: Potency [7] 40.8 µM | Potency [11] 36.4 µM

OCC(CO)n1cnc(-c2ccc(F)cc2)c1-c1ccnc(Oc2ccccc2)n1
inactive: Potency [1] | Potency [2] | Potency [3] | outcome [4] | Potency [5] | Potency [8] | Potency [9]
active: Potency [7] 31.7 µM | Potency [11] 35.6 µM

FC(F)(F)C(F)(F)C(F)(F)C(F)(F)CCI
inactive: Potency [1] | Potency [2] | Potency [3] | outcome [4] | Potency [12] | Potency [6] | Potency [7] | Potency [11] | Potency [9] | Potency [10]

From PubChem BioAssay (Tox21)
